# Data published in PubChem BioAssay AID1159580 (chemical genetic matrix, 2015).
# Among all 5,500 compounds or so, about 2,000 (36%) were called active. Roughly 18% stayed inconclusive and do not appear here. The list shows a part of the results. A number with no mark means an inactive call. No stated cut-off is given here; in the data, active means normalized growth mostly below about 0.91 (no sharp cut-off); inconclusive means no clear call, values can overlap the other calls; inactive means mostly above about 0.92.
# Assay: chemical genetic growth profiling, strain panel (AID 1159580);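 further: tested at 20 µM; growth read once vehicle control cultures reached saturation at 30 °C; 1 = growth at the plate median or of vehicle wells; lower values mean less growth of the strain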
# Conditions: growth OD
compound,measurement,setting,value
CC(=O)OC1CCC2C3CCc4cc(O)ccc4C3CCC12C (stereo unspecified),normalized growth,"S. cerevisiae deletion strains, locus YJR075W, strain HOC1, active compounds read low",0.919
same,normalized growth,"S. cerevisiae deletion strains, locus YKL009W, strain mrt4, active compounds read low",0.923
same,normalized growth,"S. cerevisiae deletion strains, locus YKL068W, active compounds read low",1.01
same,normalized growth,"S. cerevisiae deletion strains, locus YKL085W, strain MDH1 (second series), active compounds read low",0.98
same,normalized growth,"S. cerevisiae deletion strains, locus YKL085W, strain MDH1, active compounds read low",0.98
same,normalized growth,"S. cerevisiae deletion strains, locus YKL160W, strain elf1, active compounds read low",0.904
same,normalized growth,"S. cerevisiae deletion strains, locus YKL190W, strain CNB1, active compounds read low",1.01
same,normalized growth,"S. cerevisiae deletion strains, locus YKR001C, strain vps1, active compounds read low",0.977
same,normalized growth,"S. cerevisiae deletion strains, locus YKR026C, strain gcn3, active compounds read low",0.998
same,normalized growth,"S. cerevisiae deletion strains, locus YKR091W, strain srl3, active compounds read low",1
same,normalized growth,"S. cerevisiae deletion strains, locus YLL001W, strain dnm1, active compounds read low",0.963
same,normalized growth,"S. cerevisiae deletion strains, locus YLL026W, active compounds read low",0.996
same,normalized growth,"S. cerevisiae deletion strains, locus YLL041C, strain sdh2, active compounds read low",1.02
same,normalized growth,"S. cerevisiae deletion strains, locus YLR027C, strain aat2, active compounds read low",0.976
same,normalized growth,"S. cerevisiae deletion strains, locus YLR039C, strain RIC1, active compounds read low",0.86
same,normalized growth,"S. cerevisiae deletion strains, locus YLR058C, strain SHM2, active compounds read low",0.971
same,normalized growth,"S. cerevisiae deletion strains, locus YLR102C, strain apc9, active compounds read low",1.02
same,normalized growth,"S. cerevisiae deletion strains, locus YLR113W, strain HOG1, active compounds read low",0.918
same,normalized growth,"S. cerevisiae deletion strains, locus YLR221C, strain rsa3, active compounds read low",0.949
same,normalized growth,"S. cerevisiae deletion strains, locus YLR258W, strain gsy2, active compounds read low",0.978
same,normalized growth,"S. cerevisiae deletion strains, locus YLR262C, strain YPT6 (second series), active compounds read low",0.856 (active)
same,normalized growth,"S. cerevisiae deletion strains, locus YLR262C, strain YPT6, active compounds read low",0.832
same,normalized growth,"S. cerevisiae deletion strains, locus YLR268W, strain sec22, active compounds read low",0.97
same,normalized growth,"S. cerevisiae deletion strains, locus YLR320W, strain mms22, active compounds read low",0.922
same,normalized growth,"S. cerevisiae deletion strains, locus YLR330W, strain CHS5, active compounds read low",1.02
same,normalized growth,"S. cerevisiae deletion strains, locus YLR342W, strain FKS1 (second series), active compounds read low",0.891
same,normalized growth,"S. cerevisiae deletion strains, locus YLR342W, strain FKS1, active compounds read low",0.886 (active)
same,normalized growth,"S. cerevisiae deletion strains, locus YLR357W, strain rsc2, active compounds read low",0.848 (active)
same,normalized growth,"S. cerevisiae deletion strains, locus YLR370C, strain arc18, active compounds read low",0.98
same,normalized growth,"S. cerevisiae deletion strains, locus YLR371W, strain rom2, active compounds read low",1.01
same,normalized growth,"S. cerevisiae deletion strains, locus YLR384C, strain iki3, active compounds read low",0.964
same,normalized growth,"S. cerevisiae deletion strains, locus YLR418C, strain cdc73, active compounds read low",0.941
same,normalized growth,"S. cerevisiae deletion strains, locus YML016C, strain PPZ1, active compounds read low",1
same,normalized growth,"S. cerevisiae deletion strains, locus YML032C, strain rad52, active compounds read low",0.954
same,normalized growth,"S. cerevisiae deletion strains, locus YML120C, strain ndi1, active compounds read low",0.98
same,normalized growth,"S. cerevisiae deletion strains, locus YML124C, strain tub3, active compounds read low",1.01
same,normalized growth,"S. cerevisiae deletion strains, locus YMR058W, strain fet3, active compounds read low",0.983
same,normalized growth,"S. cerevisiae deletion strains, locus YMR078C, strain ctf18, active compounds read low",1.02
same,normalized growth,"S. cerevisiae deletion strains, locus YMR125W, strain sto1, active compounds read low",0.927
same,normalized growth,"S. cerevisiae deletion strains, locus YMR129W, active compounds read low",1.01
same,normalized growth,"S. cerevisiae deletion strains, locus YMR205C, strain PFK2, active compounds read low",0.954
same,normalized growth,"S. cerevisiae deletion strains, locus YMR223W, strain ubp8, active compounds read low",0.969
same,normalized growth,"S. cerevisiae deletion strains, locus YMR231W, strain pep5, active compounds read low",1.01
same,normalized growth,"S. cerevisiae deletion strains, locus YMR263W, strain SAP30, active compounds read low",0.919
same,normalized growth,"S. cerevisiae deletion strains, locus YMR307W, strain GAS1, active compounds read low",0.54 (active)
same,normalized growth,"S. cerevisiae deletion strains, locus YNL067W, strain RPL9B, active compounds read low",0.945
same,normalized growth,"S. cerevisiae deletion strains, locus YNL071W, strain lat1, active compounds read low",0.994
same,normalized growth,"S. cerevisiae deletion strains, locus YNL153C, strain GIM3, active compounds read low",0.891
same,normalized growth,"S. cerevisiae deletion strains, locus YNL183C, strain NPR1, active compounds read low",0.885
same,normalized growth,"S. cerevisiae deletion strains, locus YNL209W, strain ssb2, active compounds read low",0.982
same,normalized growth,"S. cerevisiae deletion strains, locus YNL233W, strain BNI4, active compounds read low",0.806 (active)
same,normalized growth,"S. cerevisiae deletion strains, locus YNL248C, strain rpa49, active compounds read low",0.975
same,normalized growth,"S. cerevisiae deletion strains, locus YNL250W, strain rad50, active compounds read low",1.01
same,normalized growth,"S. cerevisiae deletion strains, locus YNL271C, strain bni1, active compounds read low",1.02
same,normalized growth,"S. cerevisiae deletion strains, locus YNL298W, strain CLA4, active compounds read low",0.973
same,normalized growth,"S. cerevisiae deletion strains, locus YNL307C, strain MCK1, active compounds read low",1
same,normalized growth,"S. cerevisiae deletion strains, locus YNL322C, strain KRE1 (second series), active compounds read low",0.973
same,normalized growth,"S. cerevisiae deletion strains, locus YNL322C, strain KRE1, active compounds read low",0.963
same,normalized growth,"S. cerevisiae deletion strains, locus YNR049C, strain mso1, active compounds read low",1.01
same,normalized growth,"S. cerevisiae deletion strains, locus YNR052C, strain pop2, active compounds read low",1.01
same,normalized growth,"S. cerevisiae deletion strains, locus YOL006C, strain TOP1, active compounds read low",0.942
same,normalized growth,"S. cerevisiae deletion strains, locus YOL012C, strain htz1",1.3
same,normalized growth,"S. cerevisiae deletion strains, locus YOL147C, strain pex11, active compounds read low",1.02
same,normalized growth,"S. cerevisiae deletion strains, locus YOR001W, strain rrp6, active compounds read low",0.966
same,normalized growth,"S. cerevisiae deletion strains, locus YOR061W, strain CKA2, active compounds read low",1
same,normalized growth,"S. cerevisiae deletion strains, locus YOR069W, strain VPS5, active compounds read low",1.01
same,normalized growth,"S. cerevisiae deletion strains, locus YOR070C, strain gyp1, active compounds read low",0.989
same,normalized growth,"S. cerevisiae deletion strains, locus YOR080W, strain dia2, active compounds read low",0.998
same,normalized growth,"S. cerevisiae deletion strains, locus YOR083W, strain WHI5, active compounds read low",0.904
same,normalized growth,"S. cerevisiae deletion strains, locus YOR106W, strain vam3, active compounds read low",0.94
same,normalized growth,"S. cerevisiae deletion strains, locus YOR136W, strain idh2, active compounds read low",0.994
same,normalized growth,"S. cerevisiae deletion strains, locus YOR144C, strain elg1, active compounds read low",1
same,normalized growth,"S. cerevisiae deletion strains, locus YOR184W, strain ser1, active compounds read low",0.945
same,normalized growth,"S. cerevisiae deletion strains, locus YOR231W, strain MKK1, active compounds read low",0.96
same,normalized growth,"S. cerevisiae deletion strains, locus YOR265W, strain rbl2, active compounds read low",0.998
same,normalized growth,"S. cerevisiae deletion strains, locus YOR270C, strain vph1, active compounds read low",0.924
same,normalized growth,"S. cerevisiae deletion strains, locus YOR290C, strain snf2, active compounds read low",0.971
same,normalized growth,"S. cerevisiae deletion strains, locus YOR316C, strain cot1, active compounds read low",1.02
same,normalized growth,"S. cerevisiae deletion strains, locus YPL051W, strain arl3, active compounds read low",0.959
same,normalized growth,"S. cerevisiae deletion strains, locus YPL055C, strain LGE1, active compounds read low",0.842
same,normalized growth,"S. cerevisiae deletion strains, locus YPL078C, strain atp4, active compounds read low",0.91
same,normalized growth,"S. cerevisiae deletion strains, locus YPL106C, strain sse1, active compounds read low",0.848 (active)
same,normalized growth,"S. cerevisiae deletion strains, locus YPL240C, strain hsp82, active compounds read low",1.01
same,normalized growth,"S. cerevisiae deletion strains, locus YPL241C, strain CIN2, active compounds read low",1.02
same,normalized growth,"S. cerevisiae deletion strains, locus YPL256C, strain CLN2, active compounds read low",0.931
same,normalized growth,"S. cerevisiae deletion strains, locus YPR119W, strain clb2, active compounds read low",1
same,normalized growth,"S. cerevisiae deletion strains, locus YPR141C, strain kar3, active compounds read low",1.02
same,normalized growth,"S. cerevisiae deletion strains, locus YPR163C, strain tif3, active compounds read low",1.03
same,normalized growth,"S. cerevisiae deletion strains, locus YPR167C, strain met16, active compounds read low",1.01
same,normalized growth,"S. cerevisiae deletion strains, strain wtn01, active compounds read low",0.995
same,normalized growth,"S. cerevisiae strains, strain wild type, active compounds read low",0.967
